Assay results reported in PubChem BioAssay (NCI).
The panel holds about 83,000 compounds, 20% with a hit somewhere; the sample as a whole holds those more often.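 Single-concentration screen, 48 h exposure, 96-well plates. Endpoint: percent growth. Below 10 = active.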 Values without a mark were called inactive. Calls of active or inactive are those of the source.

What was measured:
Experiment in all cases: NCI-60 one-dose screen, 48 h (100 = growth as untreated, 0 = no growth, -100 = all killed)
Settings in all cases: 10 µM unless noted
T-47D breast = test system: T-47D breast
BT-549 breast = test system: BT-549 breast
MDA-MB-435 melanoma = test system: MDA-MB-435 melanoma
SW-620 colon = test system: SW-620 colon
MCF7 breast = test system: MCF7 breast
HCT-116 colon = test system: HCT-116 colon
HCC-2998 colon = test system: HCC-2998 colon
KM12 colon = test system: KM12 colon

Structure (SMILES)	growth (T-47D breast)	growth (BT-549 breast)	growth (MDA-MB-435 melanoma)	growth (SW-620 colon)	growth (MCF7 breast)	growth (HCT-116 colon)	growth (HCC-2998 colon)	growth (KM12 colon)
C#CC#CC#CC#CC#CC#CC#CC#CCC1OC[C@H](COC(=O)O[C@@H](C(=O)O[C@H]2C[C@@]3(O)[C@@H](OC(=O)c4ccccc4)[C@@H]4[C@]5(OC(C)=O)CO[C@@H]5C[C@H](O)[C@@]4(C)C(=O)[C@H](OC(C)=O)C(=C2C)C3(C)C)[C@@H](NC(=O)c2ccccc2)c2ccccc2)O1 (stereo not given in full)	41.3%	26.4%	-48% (active)	27.7%	25%	14.2%	10.4%	10.8%
O=c1nc(-c2ccccc2)c2cc(-c3ccc(C(F)(F)F)nc3)ccc2[nH]1	95.3%	99.3%	104%	101%	86.8%	92.4%	105%	91.1%
CCN1CCN(C(=O)[C@]23CC[C@@H](C)[C@H](C)[C@@H]2C2=CC[C@@H]4[C@@]5(C)C/C(=C/c6cccnc6)C(=O)C(C)(C)[C@@H]5CC[C@@]4(C)[C@]2(C)CC3)CC1	22%	41.2%	24%	13.3%	8.54% (active)	10.3%	19.6%	18.2%
COc1cccc(Nc2ncnc3cc(NC(=O)CCl)ccc23)c1	-32.6% (active)	-28.7% (active)	-82% (active)	-73.6% (active)	-8.63% (active)	-53.8% (active)	23%	-68.5% (active)
CN(C)c1ccc(-c2ccc3c(c2)c(-c2ccccc2)nc(=O)n3C)cn1	22.1%	49.1%	-11.1% (active)	26.3%	18%	22.1%	78.2%	43.2%
CCN(CC)CCN1C(=O)c2c(c(C)c3c(oc4ccc(O)cc43)c2C)C1=O	0.129% (active)	105%	76.9%	2.51% (active)	4.29% (active)	-62.6% (active)	23.5%	32.3%
COc1ccc(Oc2nc(Nc3ccc(N4CCOCC4)cc3)ncc2NC(=O)Nc2cc(OC)cc(OC)c2)cc1	48.8%	12.5%	6.76% (active)	19.6%	41.7%	-55.5% (active)	9.48% (active)	24%
CC1(C)N=C(N)N=C(N)N1c1ccc(CCCCc2ccccc2)c(Cl)c1	15.8%	-16% (active)	27.8%	20.5%	1.84% (active)	13.9%	-43.9% (active)	-79.7% (active)
COc1ccc(N2CCC(=S)NC2=S)cc1	102%	105%	96.3%	104%	94.6%	104%	104%	101%
CCOC(=O)C(=Cc1ccc(-c2ccccc2)cc1)C(=O)OCC	27.8%	30.7%	38.3%	10.8%	16.9%	-10.1% (active)	76.2%	36.6%
COc1cc(Cl)c(C)cc1NC(=O)c1cc2ccccc2cc1O	11.5%	22.9%	3.68% (active)	21.2%	17.2%	4.6% (active)	17%	9.32% (active)
CCN(CC)CCN1C(=O)c2cccc3c(/C=C/CN4C(=O)c5cccc6cccc(c56)C4=O)ccc(c23)C1=O	94.8%	89.8%	103%	90.4%	4.8% (active)	95.5%	105%	63.6%
COc1ccc(-c2cc(-c3ccccc3)nc(N3CCN(CCNc4ccnc5cc(Cl)ccc45)CC3)n2)cc1	-48% (active)	72.8%	-72.1% (active)	-75.4% (active)	-84.8% (active)	-73.8% (active)	-81.5% (active)	-26.9% (active)
CC1(C)OB(O)c2cc(-c3nc4ccc5[nH]ncc5c4c4c3CCCC4)ccc21	34.9%	74.9%	48.8%	59.4%	44.1%	22.7%	82.9%	38.7%
C=C1C(=O)O[C@H]2[C@H]1CC/C(COC(=O)/C=C\C(=O)NCc1ccc(Cn3c(=O)sn(CCCCC)c3=O)cc1)=C\CC[C@@]1(C)O[C@@H]21	71.7%	85.8%	60.6%	19.2%	36.6%	40.3%	100%	98.8%
COc1ccc(C[n+]2c3ccccc3n3c4ccc(N)cc4ccc32)c(OC)c1OC	5.52% (active)	5.31% (active)	53.9%	82.1%	31.9%	71.9%	67.9%	19.9%
CCN1CCN(CC(=O)Nc2nc3ccc(NCc4ccc(F)cc4)cc3s2)CC1	86.8%	97.9%	93.4%	92.3%	92.1%	70.9%	110%	94.5%
Fc1ccc(Cn2cc(CSc3nc4ccccc4o3)nn2)cc1	85.3%	103%	102%	101%	93.8%	92.3%	109%	97.6%
CCN1C2CCC1/C(=C\c1ccc(F)cc1)C(=O)/C2=C/c1ccc(F)cc1	45.8%	24.9%	25%	30.4%	18.6%	7.21% (active)	65.8%	17.5%
OCCNCCNC(Cc1ccc(Cl)cc1)c1ccccc1 (stereo not given)	44.6%	79.7%	98.6%	107%	85.1%	75.7%	91.6%	90.4%
CCCn1cnc2c(c1=N)C(c1ccc(F)cc1)c1sc3c(F)cccc3c1O2 (stereo not given)	53.9%	63.9%	-35.6% (active)	25.1%	15.1%	36.3%	76.9%	36.1%
CN1C(=O)/C(=C2\SC(=Nc3ccccc3)N(Nc3ccccc3)C2=O)c2ccccc21	82.2%	109%	106%	98.3%	86.2%	104%	113%	103%
COc1cc(OC)c(C(=O)C(CN(C)C)CN(C)C)cc1OC	-17.6% (active)	74.5%	80.9%	-83.3% (active)	10.6%	-65.6% (active)	110%	111%
O=C(Nc1ccccc1O)c1ccc(CNC(=O)c2ccsc2Nc2ccnc(C(F)(F)F)c2)cc1	25%	51.7%	14.9%	19.1%	24.5%	15.9%	44.5%	30%
C#CC#CC#CC#CC#CC#CC#CC#CC[C@@H]1OC[C@@H](COC(=O)O[C@@H](C(=O)O[C@H]2C[C@@]3(O)[C@@H](OC(=O)c4ccccc4)[C@@H]4[C@]5(OC(C)=O)CO[C@@H]5C[C@H](O)[C@@]4(C)C(=O)[C@H](OC(C)=O)C(=C2C)C3(C)C)[C@@H](NC(=O)c2ccccc2)c2ccccc2)O1	91.3%	17%	101%	101%	13.6%	7.34% (active)	-43.9% (active)	96.6%
COc1ccc(/C=C(/C(=O)n2cnnn2)c2cc(OC)c(OC)c(OC)c2)cc1	43.1%	38.2%	-50.3% (active)	21.2%	16.2%	13.7%	28.2%	17.7%
Cc1ccc(S(=O)(=O)N2CCC(=O)c3ccccc32)cc1	78.7%	65.6%	6.12% (active)	44.7%	40.5%	59.4%	83.8%	33.5%
Nc1nc2c(c3ncccc13)C(c1cccc(Cl)c1)Cc1ncccc1-2 (stereo not given)	30.1%	38.7%	-57.9% (active)	23.1%	17.2%	24.4%	34.4%	19.4%
CCN1C(=O)N(CC)C2C1NC(=S)N2/N=C/c1ccc(OC)cc1 (stereo not given)	49.8%	59.4%	-13.7% (active)	25.6%	22.5%	24.7%	67.8%	31.2%
CC(=O)O[C@H]1C[C@@H]2C(C)(C)C(=O)CC[C@@]2(C)c2ccc(C(C)C)cc21	102%	101%	100%	104%	107%	105%	107%	97.7%
